Reference: PubChem BioAssay (NCI)
The panel holds about 83,000 compounds, 20% with a hit somewhere; the sample as a whole holds those more often.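 Results are percent growth after 48 hours of single-concentration exposure. 100 means growth as in untreated cells, lower positive values show inhibition; negative values down to -100 show cell death.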 A number with no mark means an inactive call. Active and inactive are the calls of the source. How the source made its calls: active means growth percent below 10; inactive means the rest.

system: MALME-3M melanoma; assay: NCI-60 one-dose screen, 48 h (100 = growth as untreated, 0 = no growth, -100 = all killed); conditions: 10 µM unless noted

Row | Compound | growth
1 | CN1CCN(Cc2ccc(NC(=O)c3cncc(C#Cc4cnc5ccc(NCCCO)nn45)c3)cc2C(F)(F)F)CC1 | -56.1% (active)
2 | COC(=O)c1[nH]nc2c1C1(C(=O)N(C)c3ccccc31)C(C#N)=C(N)O2 (stereo not drawn) | 103%
3 | O=C(Cn1cc(-c2ccccc2)nn1)Nc1nc(-c2ccc(Cl)cc2)cs1 | 90.4%
4 | COc1cc(OC)c(S(N)(=O)=O)cc1C(C)=O | 109%
5 | COc1ccccc1N1CCN(C2=CC(=O)C(C)=C(C)C2=O)CC1 | 104%
6 | Cn1ccnc1C(=O)/C=C/c1ccc(CNC(=O)c2ccc(F)cc2)cc1 | 84%
7 | Cc1c(Cl)cccc1S(=O)(=O)Nc1ccc2c(c1)C(=O)N(C1CCC(=O)NC1=O)C2=O (stereo not drawn) | 55%
8 | NS(=O)(=O)c1ccc(-n2cc(-c3cccc(NC(=O)c4ccc(N5CCOCC5)c(C(F)(F)F)c4)c3)nn2)cc1 | 43.8%
9 | CCc1cccc2c3c(sc12)C(c1ccc(OC)cc1)C(C#N)=C(/N=C/c1ccc(Cl)cc1)O3 (stereo not drawn) | 48.3%
10 | Nc1ncc(-c2ccc3ncnc(N4CCc5cc(F)c(F)cc54)c3c2)cn1 | 17.4%
11 | COc1c(N2CC3CCCNC3C2)c(F)cc2c(=O)c(C(=O)N/N=C/c3ccc(Br)cc3)cn(C3CC3)c12 (stereo not drawn) | 82.8%
12 | O=C(NNc1nc2cc(F)c(F)cc2n2c(CN3CC4CNCC4C3)ccc12)c1ncccn1 (stereo not drawn) | 10.3%
13 | Cc1ccc(NC(=O)CNc2cc(C(N)=O)cc(F)c2C)c(Cl)c1 | 106%
14 | CNC(=O)c1cc(Oc2ccc3nc(NC(=O)c4cccc(OC(F)(F)F)c4)sc3c2)ccn1 | 76.8%
15 | O=C1CCCC2=C1C(c1c[nH]c3ccc(Br)cc13)Cc1cc(Br)ccc1N2 (stereo not drawn) | 49.3%
16 | COc1cc2oc(-c3cccc(C(=O)N[C@@H](CC(C)C)C(=O)OC(C)(C)C)c3)cc(=O)c2c(OC)c1OC | 96.3%
17 | CC(=O)c1nnn(-c2c(C(=O)n3nc(C)cc3C)sc(=S)n2-c2ccccc2)c1C | 67.7%
18 | CS(=O)(=O)Nc1cc(-c2ccc3ncc(C#N)c(N[C@H](CO)c4ccccc4)c3c2)cnc1Cl | 29.8%
19 | COc1ccc(C(=O)CSc2nc3c(c(Nc4ccc(S(N)(=O)=O)cc4)n2)CCCC3)cc1 | 103%
20 | CCn1c(SCC(=O)Nc2cccc(C(=O)/C=C/c3ccc(Br)cc3)c2)nc2ccccc2c1=O | 95.3%
21 | N#Cc1c(Nc2ccccc2)nn2c(-c3ccc([N+](=O)[O-])cc3)ccnc12 | 104%
22 | COc1ccc(OC)c(-c2nc(SCC(=O)c3ccc(Br)cc3)nc(Nc3ccc(S(N)(=O)=O)cc3)c2C#N)c1 | 50.2%
23 | COc1ccc2c(c1)c(CC(=O)[Se]CCC#N)c(C)n2C(=O)c1ccc(Cl)cc1 | -68.3% (active)
24 | CN(C)CCN(C)c1ccc2ncc(C#Cc3cncc(C(=O)Nc4ccc(CN5CCN(C)CC5)c(C(F)(F)F)c4)c3)n2n1 | 61.9%
25 | NC(=O)c1c(NC(=O)c2ccccc2C(F)(F)F)sc2c1CCC(=O)C2 | 15%
26 | NC(N)=Nc1ccc(Oc2cccc(NC(N)=Nc3ccc(I)cc3F)c2)cc1 | 83%
27 | COc1ccc(CCOc2cc3c(cc2OC)CCN(C(=O)NCc2cocn2)C3c2ccc(C)cc2C)cc1 (stereo not drawn) | 52.2%
28 | CC1(C)CC[C@]2(C(=O)N3CCOCC3)CC[C@]3(C)C(=CC[C@@H]4[C@@]5(C)C/C(=C/c6ccccn6)C(=O)C(C)(C)[C@@H]5CC[C@]43C)[C@@H]2C1 | 88.7%
29 | COc1cc(-c2nc(SC(C)C)n(C(C)C)c(=O)c2C#N)ccc1OCc1ccccc1 | 82.4%
30 | CCCCCc1ccc(S(=O)(=O)Nc2cccc(-c3csc(NCCN4CCN(C)CC4)n3)c2)cc1 | -36.7% (active)

system: MDA-MB-231 breast; assay: as above; conditions: 10 µM unless noted

Row | Compound | growth
31 | CN1CCN(Cc2ccc(NC(=O)c3cncc(C#Cc4cnc5ccc(NCCCO)nn45)c3)cc2C(F)(F)F)CC1 | 12.2%
32 | COC(=O)c1[nH]nc2c1C1(C(=O)N(C)c3ccccc31)C(C#N)=C(N)O2 (stereo not drawn) | 107%
33 | O=C(Cn1cc(-c2ccccc2)nn1)Nc1nc(-c2ccc(Cl)cc2)cs1 | 104%
34 | COc1cc(OC)c(S(N)(=O)=O)cc1C(C)=O | 101%
35 | COc1ccccc1N1CCN(C2=CC(=O)C(C)=C(C)C2=O)CC1 | 102%
36 | NC(N)=Nc1ccc(Oc2cccc(Nc3ccc(Br)c(C(F)(F)F)c3)c2)cn1 | -57.6% (active)
37 | Cn1ccnc1C(=O)/C=C/c1ccc(CNC(=O)c2ccc(F)cc2)cc1 | 11%
38 | Cc1c(Cl)cccc1S(=O)(=O)Nc1ccc2c(c1)C(=O)N(C1CCC(=O)NC1=O)C2=O (stereo not drawn) | 46.8%
39 | NS(=O)(=O)c1ccc(-n2cc(-c3cccc(NC(=O)c4ccc(N5CCOCC5)c(C(F)(F)F)c4)c3)nn2)cc1 | 52%
40 | CCc1cccc2c3c(sc12)C(c1ccc(OC)cc1)C(C#N)=C(/N=C/c1ccc(Cl)cc1)O3 (stereo not drawn) | 40.3%
41 | Nc1ncc(-c2ccc3ncnc(N4CCc5cc(F)c(F)cc54)c3c2)cn1 | 26.9%
42 | COc1c(N2CC3CCCNC3C2)c(F)cc2c(=O)c(C(=O)N/N=C/c3ccc(Br)cc3)cn(C3CC3)c12 (stereo not drawn) | 56.1%
43 | O=C(NNc1nc2cc(F)c(F)cc2n2c(CN3CC4CNCC4C3)ccc12)c1ncccn1 (stereo not drawn) | 38.7%
44 | COc1ccc(/C=C(\C#N)C(=O)N2c3ccccc3Sc3ccc(SC)cc32)cc1F | 84.7%
45 | Cc1ccc(NC(=O)CNc2cc(C(N)=O)cc(F)c2C)c(Cl)c1 | 67%
46 | CNC(=O)c1cc(Oc2ccc3nc(NC(=O)c4cccc(OC(F)(F)F)c4)sc3c2)ccn1 | 76.1%
47 | O=C1CCCC2=C1C(c1c[nH]c3ccc(Br)cc13)Cc1cc(Br)ccc1N2 (stereo not drawn) | 40%
48 | COc1cc2oc(-c3cccc(C(=O)N[C@@H](CC(C)C)C(=O)OC(C)(C)C)c3)cc(=O)c2c(OC)c1OC | 72.1%
49 | NC(N)=Nc1ccc(Nc2cccc(Nc3ccc(Cl)c(C(F)(F)F)c3)c2)cn1 | 31%

Row | Compound | growth
50 | CC(=O)c1nnn(-c2c(C(=O)n3nc(C)cc3C)sc(=S)n2-c2ccccc2)c1C | 89.2%
51 | CS(=O)(=O)Nc1cc(-c2ccc3ncc(C#N)c(N[C@H](CO)c4ccccc4)c3c2)cnc1Cl | 43%
52 | COc1ccc(C(=O)CSc2nc3c(c(Nc4ccc(S(N)(=O)=O)cc4)n2)CCCC3)cc1 | 88.1%
53 | CCn1c(SCC(=O)Nc2cccc(C(=O)/C=C/c3ccc(Br)cc3)c2)nc2ccccc2c1=O | 85.5%
54 | N#Cc1c(Nc2ccccc2)nn2c(-c3ccc([N+](=O)[O-])cc3)ccnc12 | 102%
55 | O=C(CCn1c[n+](CC(=O)c2ccc(-c3ccccc3)cc2)c2ccccc21)Nc1cccc2cccnc12 | 49.6%
56 | COc1ccc(OC)c(-c2nc(SCC(=O)c3ccc(Br)cc3)nc(Nc3ccc(S(N)(=O)=O)cc3)c2C#N)c1 | 63%
57 | FC(F)(F)c1cc(Nc2cccc(Oc3ccc(NC4=NCCN4)nc3)c2)ccc1Cl | 9.73% (active)
58 | CCO/C=N/C1=C(C#N)C(c2ccc(OC)cc2)c2sc3c(CC)cccc3c2O1 (stereo not drawn) | 31.7%
59 | COc1ccc2c(c1)c(CC(=O)[Se]CCC#N)c(C)n2C(=O)c1ccc(Cl)cc1 | -13.8% (active)
60 | CN(C)CCN(C)c1ccc2ncc(C#Cc3cncc(C(=O)Nc4ccc(CN5CCN(C)CC5)c(C(F)(F)F)c4)c3)n2n1 | -53.4% (active)
61 | NC(=O)c1c(NC(=O)c2ccccc2C(F)(F)F)sc2c1CCC(=O)C2 | 16.2%
62 | NC(N)=Nc1ccc(Oc2cccc(NC(N)=Nc3ccc(I)cc3F)c2)cc1 | 83.6%
63 | COc1ccc(CCOc2cc3c(cc2OC)CCN(C(=O)NCc2cocn2)C3c2ccc(C)cc2C)cc1 (stereo not drawn) | 20.5%
64 | CC(C)(C)c1ccc(C(=O)Nc2nc3ccc(O)cc3s2)cc1 | 69.5%
65 | CC1(C)CC[C@]2(C(=O)N3CCOCC3)CC[C@]3(C)C(=CC[C@@H]4[C@@]5(C)C/C(=C/c6ccccn6)C(=O)C(C)(C)[C@@H]5CC[C@]43C)[C@@H]2C1 | 55.2%
66 | CCO/C=N/C1=C(C#N)C(c2ccc(F)cc2)c2sc3c(C)cccc3c2O1 (stereo not drawn) | 17.8%
67 | COc1cc(-c2nc(SC(C)C)n(C(C)C)c(=O)c2C#N)ccc1OCc1ccccc1 | 75.7%
68 | CCCCCc1ccc(S(=O)(=O)Nc2cccc(-c3csc(NCCN4CCN(C)CC4)n3)c2)cc1 | 64.3%
